Values joined by “and” are separate entries in the source; they are usually repeats but may differ in a detail not shown here. Equal entries are not always repeated. The campaign covered roughly 220,000 compounds. About 10 (0.005%) were called active. No stated cut-off is given here; in the data, active means maximum fold increase above about 1.5; inconclusive means no clear call, values can overlap the other calls; inactive means below that; tested in PC3 cells. A selection follows.
Test: enhancers of HSV replication in host cells, fold increase, host cell viability (AID 1956)
Settings: HSV replication augmentation in cells; fold increase: measured here: primary screen fold increase 10 uM, at 10 µM, stronger effect = higher value; maximum fold increase: at 0.098 µM, stronger effect = higher value; viability: measured here: host cell viability series, at 25 µM, stronger effect = lower value

| Compound | fold increase | outcome |
| --- | --- | --- |
| Cc1ccc(-c2csc(NCCc3nc4cc(Cl)c(Cl)cc4n3CCOCCO)n2)cc1 | 0.88 | inactive |
| CN(C)S(=O)(=O)c1ccc(NC(=O)COC(=O)Cn2[nH]c(=O)c3ccccc3c2=O)cc1 | 0.93 | inactive |
| Nc1nc(Nc2ccccc2)nc(NCCO)c1[N+](=O)[O-] | 0.82 | inactive |
| C=CCSc1nnc2c(n1)-c1cccc3cccc-2c13 | 0.7 | inactive |
| O=C1N[C@H](Cc2ccccc2)C(=O)N[C@H]1Cc1cn(S(=O)(=O)c2ccccc2)c2ccccc12 | 0.74 | inactive |
| O=C(COc1ccccc1[N+](=O)[O-])N/N=C/c1ccc[nH]1 | 1 | inactive |
| Cc1ccc(N2C(=O)CC(Nc3cccc4ccccc34)C2=O)cc1 (centres undefined) | 0.96 | inactive |
| CC(=O)NC(=S)Nc1ccc(NC(=O)c2cccnc2)cc1 | 0.97 | inactive |
| COc1ccc(/C=N/n2nnnc2N)cc1OC | 0.91 | inactive |
| Cc1ccc(/C=N/NC(=S)NC2CCCCC2)o1 | 0.99 | inactive |
| O=C(O)C1CCN(C(=O)c2cc(F)cc3c2OCOC3)CC1 | 1.05 | inactive |
| C[C@H]1CC[C@]2(O[C@@H](CCO)C[C@@H](O)[C@@H]2O)O1 | 0.79 | inactive |
| O=C(O)CCCCCCCCCC[n+]1ccccc1 | 0.88 | inactive |
| COc1ccc2c(c1)CCNC2Cc1ccc(OC)c(O)c1 (centres undefined) | 0.84 | inactive |
| O=C1c2ccccc2S(=O)(=O)c2cc(N3CCN(c4ccccn4)CC3)ccc21 | 0.92 | inactive |
| CCOC(=O)c1ccc(NC(=O)c2c(N)n(C)c(=O)[nH]c2=O)cc1 | 0.86 | inactive |
| COC(=O)c1cc(NC(=O)c2cc(C(C)(C)C)nn2Cc2cccc(C)c2)ccc1N1CCOCC1 | 0.93 | inactive |
| COc1ccc(-c2csc(NC3OC(=O)c4ccccc43)n2)cc1 (centres undefined) | 0.65 | inactive |
| O=C(O)Cc1csc(-c2cccc(Oc3ccccc3)c2)n1 | 1.01 and 0.89 | inactive |
| Cc1ccc(CNC(=O)c2ccc3c(c2)S(=O)(=O)c2ccccc2C3=O)cc1 | 0.82 | inactive |
| O=C(Cc1ccccc1)Nc1c(Cl)ccc2nsnc12 | 1.01 | inactive |
| COc1ccc(Cl)cc1CSc1ncn[nH]1 | 0.97 | inactive |
| Cc1c(NC(=O)C(=O)N/N=C/c2cccs2)c(=O)n(-c2ccccc2)n1C | 0.92 | inactive |
| O=C(NC1CC1)C1=C[C@H](c2coc3ccccc3c2=O)C[C@H](OCCCCO)O1 | 0.73 | inactive |
| CC(C)Cc1ccc(C(C)C(=N)N)cc1 (centres undefined) | 0.92 | inactive |
| CC(C)(C)n1nc(Cc2cccc3ccccc23)c(C#N)c1N | 0.79 | inactive |
| Oc1ccc(-c2nnc(Nc3ccccc3)c3ccccc23)cc1 | 0.8 | inactive |

— PubChem BioAssay AID1956 (SRMLSC, 2009)
